# PubChem BioAssay (NCATS)
# Records with an inconclusive call do not appear. A number with no mark means an inactive call. The source made the active and inactive calls. Calls follow the shape of the dose curve; as a rule, active = well fitted activation curve with a large enough effect; inconclusive = small, poorly fitted or top-dose-only effect; inactive = flat fitted curve, though single readings scatter.
# Experiment: Cell Proliferation Assay against the TMD8 Cell Line (Caspase readout at 16 hrs) (AID 651712)
# Settings: TMD8 lymphoma cells, caspase activation luminescence; series mostly up to 46.1 µM; caspase activation: at the top concentration
# Text: One class of targeted therapeutics showing early clinical success in killing of ABC DLBCL lines are small molecule inhibitors of the Bruton tyrosine kinase (BTK) 11. Thus, we chose to investigate what additional compounds, if any, would synergize with the BTK inhibitor Ibrutinib (PCI-32765).
# Prior to any combination assays, using an NCATS developed oncology compound library called the Mechanism of Interrogation Plate (MIPE), two well studied ABC DLBCL lines (TMD8 and HBL1) were screened using a cell viability assay (CellTiterGlo) and a 12-point titration series for each single agent. These initial experiments offered insight into the concentration range that offered the best coverage of activity and non-activity to assure relevant data is generated. In addition to the viability signature associated with this library, we examined the apoptotic response of each agent versus the TMD8 line as judged by caspase 3/7 activation. Activity was assayed at both 8 and 16 hour time-points to gain an appreciation of which agents induced an apoptotic response in a reasonable timeframe from a therapeutic exposure perspective. MIPE was also assayed for single agent viability in a human mesenchymal stem cell (hMSC) line as a surrogate of each library members potential therapeutic index.
# The combination plates were then generated by choosing 20 of the best compounds from this single agent screen and plated in the presence of the BTK inhibitor. The first analysis was carried out using 6x6 dose response blocks for each of the 20 compounds. […] In addition to the cell viability assay, the parallel caspase 3/7 activation and viability in hMSC assays were carried out in the 10x10 format.
# A total of 500 log growing TMD8 cells are seeded per well in 5 uL of a RPMI with glutamine (or Glutamax), without phenol red plus 5% FBS and 1X Pen/Strep into 1536 -solid white high base tissue culture treated Greiner One Bio Plates (789173-F) using a multidrop combi dispenser and a small sterile cassette. Compounds and controls totaling 23nL per well (negative control DMSO and positive control 9.2 uM Bortezomib-final) are immediately added to the plates using a 1536 head pin tool from Kalypsys. The plates are then covered with stainless steel gasket lids from Kalypsys and incubated for either 16 hours at 37C under 95% relative humidity with 5% CO2. After the desired incubation time, the plates are removed and allowed to reach room temperature before 3 uL of the Caspase Glo reagent (Promega) is added using an Aurora Flying Reagent Dispenser Bioraptor. The plates are then spun at 1000 rpms to remove bubbles and incubated for 15 minutes at room temperature before read on a ViewLux using a luminescent filter with a 10 second exposure. The relative luciferase units are used to calculated percent activity using DMSO as 0% and Bortezomib as 100%.
# Potency is read from the fitted curve at half-maximal effect.
Compound,Potency,caspase activation [%]
COc1cc([C@@H]2c3cc4c(cc3[C@H](O)[C@H]3COC(=O)[C@H]23)OCO4)cc(OC)c1OC,0.0037 µM (active),–
COc1ccc(C(=O)c2c(C)n(CCN3CCOCC3)c3ccccc23)cc1,20.9 µM (active),–
Cc1sc2c(c1C)C(c1ccc(Cl)cc1)=N[C@@H](CC(=O)OC(C)(C)C)c1nnc(C)n1-2,0.469 µM (active),–
C[C@@H]1[C@@H](CC(C[C@H]2O[C@@H]3O[C@]4(C)CC[C@@H]5[C@H](C)CC[C@@H]([C@H]2C)[C@@]35OO4)C[S+](=O)([O-])c2ccc(COC(=O)N(C)C)cc2)O[C@@H]2O[C@]3(C)CC[C@H]4[C@H](C)CC[C@@H]1[C@@]24OO3 (stereo partly drawn),0.209 µM (active),–
CCCCC/C=C\C/C=C\C/C=C\C/C=C\CCCC(=O)NC1CC1,–,29.7
COC1(CS(=O)c2ccccc2)CCN(CCc2c[nH]c3ccc(F)cc23)CC1 (stereo not drawn),–,2.12
CC(O)(CS(=O)(=O)c1ccc(F)cc1)C(=O)Nc1ccc(C#N)c(C(F)(F)F)c1 (stereo not drawn),–,5.71
CO[C@@H](C(=O)N1Cc2[nH]nc(NC(=O)c3ccc(N4CCN(C)CC4)cc3)c2C1)c1ccccc1,13.2 µM (active),–
Cn1cc(C2=C(c3cn(C4CCN(Cc5ccccn5)CC4)c4ccccc34)C(=O)NC2=O)c2ccccc21,16.6 µM (active),–
Cn1c(CCCC(=O)O)nc2cc(N(CCCl)CCCl)ccc21,–,-0.0835
CNC(=O)N1N=C(c2ccc(N)cc2)c2cc3c(cc2CC1C)OCO3 (stereo not drawn),18.7 µM (active),–
C[C@]12CCC(=O)C(O)=C1CC[C@@H]1[C@@H]2CC[C@]2(C)C(=O)CC[C@@H]12,–,0.81
CN(C)CCN(C)CCc1ccc(Cl)c(Cl)c1,–,5.21
